Assay outcomes: PubChem BioAssay, Sanford-Burnham Center for Chemical Genomics
Shown are actives, neighbours in structure and some others; about 4.1% of the full set was active somewhere.
tim23-1 inh – growth inhibitors of tim23-1 mutant yeast, primary screen, luminescence, uHTS | S. cerevisiae tim23-1 growth, BacTiter-Glo luminescence, 24 h | inhibition, % at 20 µM | actives 1.3% (n = 330,000) | AID 463212, 2010;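 active = growth inhibition of the mutant yeast at or above 50%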;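 note: temperature-sensitive mutant grown at 25 °C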
tim10-1 inh – growth inhibitors of tim10-1 mutant yeast, primary screen, luminescence, uHTS. S. cerevisiae tim10-1 ts strain growth, BacTiter-Glo, 24 h. inhibition, % at 20 µM. actives 2.2% (n = 330,000);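 active = inhibition of at least 40%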;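 note: mutant grown at 25 °C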
NALP1 yeast inh – NALP1 inflammasome inhibitors in reconstituted yeast, colorimetric, S. cerevisiae, triplicate retest. inhibition, % at 10 µM. S. cerevisiae NALP1/ASC/caspase-1 growth, X-gal OD620, 72 h. actives 0.61% (n = 280,000); in the data active = inhibition mostly above about 24%, no sharp cut-off; inactive = mostly below about 32%
NLRP3 yeast inh – NALP3 inflammasome inhibitors in reconstituted yeast, primary screen, luminescence, uHTS; Yeast reconstituted NLRP3/ASC/caspase-1, beta-gal luminescence, 24 h; inhibition, % at 10 µM; actives 0.39% (n = 330,000);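 active = inhibition of 50% or more; inactive = inhibition below 50%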
TIM10 inh – growth inhibitors of isogenic TIM10 control yeast, primary screen, counter-screen for tim10-1 yeast inhibitor project, luminescence, uHTS; S. cerevisiae TIM10 strain growth, BacTiter-Glo luminescence, 24 h; inhibition, % at 10 µM; actives 1.4% (n = 330,000); AID 463195, 2010;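 active = inhibition of 40% or more at the single tested concentration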;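 note: wild-type TIM10 isogenic control strain grown at permissive 25 °C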
tim10-1 conf – growth inhibitors of tim10-1 mutant yeast, confirmation, single concentration, luminescence, S. cerevisiae. shares compounds with tim10-1 inh. S. cerevisiae tim10-1 ts strain growth, BacTiter-Glo, 24 h. inhibition, % at 20 µM. actives 56% (n = 7,400). AID 463213, 2010;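 active = inhibition of yeast growth at or above a set limit in either of two repeat tests at 20 µM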;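 note: tim10-1 mutant grown at permissive 25 °C to find synthetic lethal compounds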
TIM10 conf – growth inhibitors of wild-type TIM10 yeast, confirmation, counter-screen for tim10-1 synthetic lethality project, single concentration, luminescence, S. cerevisiae | shares compounds with TIM10 inh | S. cerevisiae tim10 strain growth, BacTiter-Glo luminescence, 24 h | inhibition, % at 10 µM | actives 63% (n = 4,600) | AID 463215, 2010;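 active = inhibition of yeast growth at or above a set limit in either of two replicates at 10 µM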; note: this counterscreen used the strain with wild-type TIM10
tim23-1 confirm – tim23-1 mutant yeast growth inhibitors, confirmation, luminescence, single concentration; shares compounds with tim23-1 inh; S. cerevisiae tim23-1 growth, BacTiter-Glo luminescence, 24 h; inhibition, % at 20 µM; actives 83% (n = 4,400); AID 463218, 2010;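 active = inhibition above about 39% in either of two replicate wells at 20 µM, limit read from the data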;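 note: temperature-sensitive tim23-1 mutant grown at 25 °C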
Large screens that a line does not name were inactive (follow-up assays come after a bar, where shown).

COc1ccc(CC(=O)Nc2c(C(=O)N3CCN(c4ccccc4OC)CC3)oc3ccccc23)cc1OC	none
O=S(=O)(c1cccs1)N1CCN(c2ccnc3cc(Cl)ccc23)CC1	tim23-1 inh 51.3, tim10-1 inh 45.4 | tim10-1 conf 35.2 | tim23-1 confirm 44.3
COc1ccc([N+](=O)[O-])cc1NC(=O)CSCc1cc(C)cc(C)c1	none
Cc1nc(Nc2cccc(F)c2)c2oc3ccccc3c2n1	tim23-1 inh 54.7, tim10-1 inh 44.3 | tim10-1 conf inactive | tim23-1 confirm 60.2
CCCCCn1c(CCCNC(=O)CC)nc2ccccc21	none
CN(c1ccc(O)cc1)c1nc(-c2cccs2)cs1	tim23-1 inh 72, tim10-1 inh 49, TIM10 inh 64 | tim10-1 conf 44 | TIM10 conf 57 | tim23-1 confirm 52
NC(=O)c1cc(Br)cc2c3c([nH]c12)CCCC3	tim23-1 inh 76, tim10-1 inh 69, TIM10 inh 56 | tim10-1 conf 58 | TIM10 conf inactive | tim23-1 confirm 62
COc1ccccc1S(=O)Cc1ccc(C(=O)NCCc2ccc(Cl)cc2)o1 (stereo unspecified)	none
COc1ccccc1-c1cc(C(=O)N/N=C/c2ccc(C)s2)c2ccccc2n1	tim23-1 inh 61, tim10-1 inh 42 | tim10-1 conf inactive | tim23-1 confirm 65
CC(Oc1ccc2c(c1)c1ccnc3c4ccccc4c(=O)n2c13)C(=O)NCCN1CCOCC1 (stereo unspecified)	none
Cc1ccc(Nc2cc(C)nn2-c2nc(C)cc(C)n2)cc1	tim23-1 inh 53.4, tim10-1 inh 47.4, TIM10 inh 44.3 | tim10-1 conf inactive | TIM10 conf inactive | tim23-1 confirm 47.2
CC(C)n1ncc2c(C(=O)NCC(=O)Nc3ccccc3Br)cc(C3CC3)nc21	tim23-1 inh 53, tim10-1 inh 42 (no result: NALP1 yeast inh) | tim10-1 conf inactive | tim23-1 confirm 44
O=C(CSc1c[nH]c2ccccc12)N1CCCc2ccccc21	none
COc1cccc(OC)c1OCCNCCO	none
COC(=O)c1sccc1NC(=O)CC1C(=O)NCCN1C(=O)Nc1ccc(C(F)(F)F)cc1 (stereo unspecified)	none (no result: NALP1 yeast inh)
CN(C)S(=O)(=O)c1ccc(N=Cc2c(C(F)(F)F)[nH][nH]c2=O)cc1	none
CCC(=O)Oc1oc(-c2ccccc2)nc1C=Nc1ccccc1OC	tim23-1 inh 52.6, tim10-1 inh 49.6 | tim10-1 conf 36.5 | tim23-1 confirm 70.2
COc1cccc2nc3cc(C)c(C)cc3nc12	tim23-1 inh 50, tim10-1 inh 64, TIM10 inh 43 | tim10-1 conf 53 | TIM10 conf 33 | tim23-1 confirm 54
Cc1[nH]c(C)c(S(=O)(=O)N2CCN(c3ccc(Cl)cc3)CC2)c1C(=O)N1CCCC1	none
CCc1c(O)cc2n(c1=O)-c1ccc(Cl)cc1C2(C)C	tim23-1 inh 52, tim10-1 inh 44, TIM10 inh 42 | tim10-1 conf 34 | TIM10 conf inactive | tim23-1 confirm 49
Cc1ccc(C2=NOC(=O)/C2=C\c2ccc(C)o2)cc1	tim23-1 inh 78.6, tim10-1 inh 58.6, TIM10 inh 45.4 | tim10-1 conf 38.5 | TIM10 conf 39.1 | tim23-1 confirm 80.0
O=C(Nc1ccc(Cl)cn1)c1ccc2ccccc2n1	none
C/C(CCc1ccccc1)=N/NC(=O)C(=O)NC(C)c1ccccc1 (stereo unspecified)	none
Cc1ccc(OCc2cc(C(=O)NCc3cnn(-c4cccc(F)c4)c3)no2)cn1	tim23-1 inh 62, tim10-1 inh 44 | tim10-1 conf inactive | tim23-1 confirm 60
COc1ccc(/C=N\NC(=S)SCN2C(=O)C3CCC(C)(C2=O)C3(C)C)cc1 (stereo unspecified)	tim23-1 inh 52, tim10-1 inh 49, TIM10 inh 52 (no result: NALP1 yeast inh) | tim10-1 conf 40 | TIM10 conf inactive | tim23-1 confirm 51
CC1=NN(C(N)=S)C(=O)C1N=Nc1ccc(Cl)cc1Cl (stereo unspecified)	tim23-1 inh 64, tim10-1 inh 57, TIM10 inh 46 | tim10-1 conf 56 | TIM10 conf 58 | tim23-1 confirm 73
CCOC(=O)C1=C(C)NC(C)=C(C(=O)OC)C1c1cccc(Cl)c1Cl (stereo unspecified)	none
CCCc1[nH]nc2c1C(c1ccc(OC)cc1OC)C(C#N)=C(N)O2 (stereo unspecified)	tim23-1 inh 51, tim10-1 inh 44, TIM10 inh 47 | tim10-1 conf 36 | TIM10 conf 37 | tim23-1 confirm 50
COc1cccc(/C=C2\N=C(SC)SC2=O)c1OC	none
COc1ccc(-c2cc(C(F)F)nc(-n3nc(C)cc3C)n2)cc1	tim23-1 inh 58, tim10-1 inh 42, TIM10 inh 52 | tim10-1 conf 36 | TIM10 conf inactive | tim23-1 confirm 45
CC(=O)N1N=C(c2cccc([N+](=O)[O-])c2)OC1(C)c1cccs1 (stereo unspecified)	none
COc1ccc(Cl)cc1N(CC(=O)Nc1ccccc1C(=O)N1CCOCC1)S(C)(=O)=O	none
O=C(COc1coc(CN2CCN(c3ccccc3F)CC2)cc1=O)NCC1CCCO1 (stereo unspecified)	none (no result: NALP1 yeast inh)
CCNC(=S)NNC(=O)c1ccccc1OC(F)F	none
CC1CCCCN1S(=O)(=O)c1ccc(NC(=O)c2cccs2)cc1 (stereo unspecified)	tim23-1 inh 54, tim10-1 inh 54, TIM10 inh 51 | tim10-1 conf 48 | TIM10 conf 52 | tim23-1 confirm 71
O=S(=O)(c1ccc2c(c1)OCCO2)N1CCN(Cc2ccc3c(c2)OCO3)CC1	tim23-1 inh 60, tim10-1 inh 47, TIM10 inh 50 | tim10-1 conf 46 | TIM10 conf 51 | tim23-1 confirm 63
CCCc1cc(C(=O)N2CCN(C(c3ccccc3)c3ccccc3)CC2)no1	none
O=C(COc1cccc(NC(=O)c2cccs2)c1)c1ccc(F)cc1	tim23-1 inh 53, tim10-1 inh 46, TIM10 inh 62 | tim10-1 conf 40 | TIM10 conf inactive | tim23-1 confirm 76
